A short description of assay [1]: A549 cell viability effects, profiling panel, calcein-AM fluorescence, 48 h, basal (AID 1162). Note: test concentration not given here. The following applies: higher = more signal.
A short description of assay [2]: adipocyte viability effects, profiling panel, cell-based, 3T3-L1 adipocytes, calcein-AM fluorescence, 48 h, basal (AID 1163). Note: test concentration not given here. To be noted: 3T3-L1 adipocytes viability, higher = more signal.
Assay [3] in a line: HepG2 cell viability effects, profiling panel, calcein-AM fluorescence, 48 h, basal (AID 1164). Note: test concentration not given here. The following applies: higher = more signal.
A short description of assay [4]: MM1S cell viability effects, profiling panel, calcein-AM fluorescence, 48 h, basal (AID 1165).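 Note: viability of MM1S multiple myeloma cells under basal unstimulated conditions; test concentration not given here.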 To be noted: higher = more signal.
Assay [5] is described as follows: basal RPMI8226 viability, no added stimulus, profiling panel, cell-based, calcein-AM fluorescence, 48 h, PK04 Diversity Set (AID 1166).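 Note: cells grown under basal conditions without added stimulus; test concentration not given here.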 To be noted: RPMI8226 myeloma viability, higher = more signal.
Assay [6] in a line: basal HepG2 mitochondrial membrane potential changes, profiling panel, cell-based, JC-1 fluorescence, 24 h, 100 nL compound (AID 1167). Note: test concentration not given here. To be noted: higher = more signal.
Assay [7] can be described thus: basal 3T3-L1 adipocyte mitochondrial potential changes, profiling panel, cell-based, JC-1 fluorescence, 3T3-L1 adipocytes, 24 h, 100 nL compound (AID 1168). Note: test concentration not given here. To be noted: JC-1 mitochondrial fluorescence, higher = more signal, called active from +8 up or from −8 down.
The nature of assay [8]: basal RPMI8226 mitochondrial membrane potential changes, profiling panel, cell-based, JC-1 fluorescence, 24 h, 100 nL compound (AID 1169). Note: test concentration not given here. To be noted: RPMI8226 myeloma, JC-1 mitochondrial potential fluorescence, higher = more signal.
Assay [9] can be described thus: basal MM1S mitochondrial membrane potential changes, profiling panel, cell-based, JC-1 fluorescence, 24 h, 100 nL compound (AID 1170). Note: test concentration not given here. The following applies: higher = more signal.
A short description of assay [10]: A549 lung cancer cell viability effects, profiling panel, resazurin fluorescence, 24 h, PK04 Diversity Set (AID 1171). Note: test concentration not given here. The following applies: higher = more signal, called active from +8 up or from −8 down.
Assay [11] in a line: HepG2 liver cancer cell viability effects, profiling panel, resazurin fluorescence, 24 h, PK04 Diversity Set (AID 1172). Note: test concentration not given here. The following applies: higher = more signal.
A short description of assay [12]: basal S. cerevisiae growth modulation, no modifier, primary screen, OD600, strain BY4716, 24 h, basal condition (AID 1173). The following applies: OD600, 24 h, higher = more signal, called active from +8 up or from −8 down.
A short description of assay [13]: MM1S myeloma cell viability, profiling panel, resazurin fluorescence, basal, 24 h, PK04 Diversity Set (AID 1174).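 Note: MM1S multiple myeloma cell line; test concentration not given here.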 To be noted: higher = more signal, called active from +8 up or from −8 down.
For assay [14], the target named is Dihydroorotate dehydrogenase (quinone), mitochondrial (Plasmodium falciparum (isolate 3D7)) (UniProt Q08210). Put plainly: PfDHODH enzyme inhibitors, primary screen, biochemical, C-terminal His tag, absorbance 600 nm (AID 1175).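 Note: recombinant parasite enzyme with a five histidine tag at its C terminus; test concentration not given here.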 The following applies: DCIP absorbance 600 nm, higher = more signal, called active from +8 up or from −8 down.
A short description of assay [15]: P. aeruginosa biofilm formation inhibitors, primary screen, strain PAO1, LB-PBS medium, absorbance 600 nm (AID 1176). Note: test concentration not given here. To be noted: P. aeruginosa PAO1 growth/biofilm, A600, 12 h; higher = more signal.
A short description of assay [16]: S. cerevisiae RM11-1a growth modifiers, primary screen, strain RM11-1a, OD600, basal, 24 h (AID 1177).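 Note: cultures grown under basal conditions with no added stressor; test concentration not given here.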 The following applies: OD600, 24 h, higher = more signal, called active from +8 up or from −8 down.
Assay [17] is described as follows: E. coli acrAB mutant growth effects, primary screen, E. coli filamentation inducers, strain DRC39, OD650, 24 h (AID 1178).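 Note: growth measured as culture turbidity by optical density at 650 nm; test concentration not given here.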 To be noted: higher = more signal, called active from +8 up or from −8 down.
Assay [18] in a line: E. coli acrAB mutant growth effects, primary screen, E. coli filamentation inducers, strain DRC39, OD650, 48 h (AID 1179).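 Note: screen aims at cell division blockers that make cells filament.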 To be noted: E. coli DRC39 delta-acrAB growth, higher = more signal, called active from +8 up or from −8 down.
Assay [19] can be described thus: RPMI8226 myeloma cell viability, profiling panel, resazurin fluorescence, basal, 24 h, PK04 Diversity Set (AID 1180).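 Note: RPMI8826 multiple myeloma cell line at 5000 cells per well; test concentration not given here.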 The following applies: higher = more signal. (In general: Resazurin is reduced to fluorescent resorufin, in cell work by metabolically active cells.)
The target in assay [20] is E3 ubiquitin-protein ligase XIAP (Homo sapiens) (UniProt P98170). Put plainly: XIAP binders, primary screen, biophysical, small-molecule microarray, fluorescence 635 nm (AID 1181).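 Note: score merges 667 nm emission and signal to noise over triplicate slides.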 The following applies: small-molecule microarray binding, higher = more signal.

“And” between values parts separate entries of the source, which are not always exact repeats. Equal values may be shown once. The source made the active and inactive calls. Unless noted, the rule behind the calls is not given here.

Sequence of Dihydroorotate dehydrogenase (quinone), mitochondrial (Plasmodium falciparum (isolate 3D7)) (Q08210 whole entry, looked up): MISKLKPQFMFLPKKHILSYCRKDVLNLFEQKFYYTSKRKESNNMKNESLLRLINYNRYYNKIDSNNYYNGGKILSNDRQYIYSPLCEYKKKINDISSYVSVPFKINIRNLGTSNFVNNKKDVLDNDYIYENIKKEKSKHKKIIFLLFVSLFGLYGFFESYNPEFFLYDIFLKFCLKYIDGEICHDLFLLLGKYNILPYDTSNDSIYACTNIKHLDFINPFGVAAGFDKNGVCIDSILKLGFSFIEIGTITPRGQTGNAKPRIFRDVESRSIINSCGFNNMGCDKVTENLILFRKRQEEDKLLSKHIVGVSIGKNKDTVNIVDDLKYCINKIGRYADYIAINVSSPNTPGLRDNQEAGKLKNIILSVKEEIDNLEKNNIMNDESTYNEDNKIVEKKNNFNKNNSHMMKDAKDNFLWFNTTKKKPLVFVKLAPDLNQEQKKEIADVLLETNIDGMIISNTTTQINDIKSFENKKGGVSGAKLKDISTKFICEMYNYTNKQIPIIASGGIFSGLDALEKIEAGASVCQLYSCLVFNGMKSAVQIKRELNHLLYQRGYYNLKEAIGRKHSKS
Sequence of E3 ubiquitin-protein ligase XIAP (Homo sapiens) (P98170 whole entry, looked up): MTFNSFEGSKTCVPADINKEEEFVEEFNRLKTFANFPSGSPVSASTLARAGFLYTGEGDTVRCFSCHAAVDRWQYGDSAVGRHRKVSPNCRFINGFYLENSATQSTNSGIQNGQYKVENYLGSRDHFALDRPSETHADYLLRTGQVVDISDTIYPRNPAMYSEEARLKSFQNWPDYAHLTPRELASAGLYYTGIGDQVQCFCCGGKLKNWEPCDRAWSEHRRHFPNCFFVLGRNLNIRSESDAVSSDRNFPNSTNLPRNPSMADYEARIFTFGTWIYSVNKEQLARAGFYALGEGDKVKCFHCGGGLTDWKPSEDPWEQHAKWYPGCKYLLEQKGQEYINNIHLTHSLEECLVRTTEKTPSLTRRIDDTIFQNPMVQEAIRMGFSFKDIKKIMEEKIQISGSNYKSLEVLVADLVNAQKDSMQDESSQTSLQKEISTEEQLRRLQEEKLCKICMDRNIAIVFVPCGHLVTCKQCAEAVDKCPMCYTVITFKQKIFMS

Consider `C=C[C@H](OC)[C@@H](O)c1ccc(O)c(F)c1`, for which the z-score in assay [1] is -0.52 and -0.4; in assay [2], -0.345 and -0.128; in assay [3], -0.0991 and 0.594; in assay [4], -1.17 and 1.06; in assay [5], 0.544 and 0.196; in assay [6], -0.914 and 0.658. The z-score in assay [7] is -0.186 (inactive) and -0.636 (inactive); in [8], 0.675 and 0.679; in assay [9] it was -0.0752 and -0.474; in assay [10] it was -0.535 (inactive) and -0.0165 (inactive); in assay [11] it was -0.463 and 0.413; in assay [12] it was -2.28 (inactive) and -3.3 (inactive). For the same compound, the z-score in assay [13] was -0.74 (inactive) and 0.169 (inactive); in [15], 0.614 (inactive) and 0.45 (inactive); in [16], -0.684 (inactive) and -0.0772 (inactive); in [17], 0.136 (inactive) and 1.2 (inactive); in [18] it was 0.0056 (inactive) and 1 (inactive); in assay [19] it was -0.792 and 0.496. In addition, the composite z-score in [14] was -0.697 (inactive) and -0.991 (inactive); in assay [20], -0.283 and -0.107.
Regarding `CO[C@H]1COC(=O)CC=C[C@@H](C)COC(=O)[C@@H](OCc2ccccc2)C=C[C@@H]1C`, the z-score in assay [1] is 0.497; in assay [2] it was 0.146; in [3], 0.835; in assay [4], 0.301; in assay [5], 0.608; in [6], 0.952. For the same compound, the z-score in assay [7] was -0.0508 (inactive); in assay [8], -0.442; in [9], -0.414; in assay [10], -0.34 (inactive); in [11], 0.537; in [12], -1.93 (inactive). Besides, the z-score is 0.155 (inactive) in [13]; -0.72 (inactive) in assay [15]; -0.78 (inactive) in assay [16]; 0.84 (inactive) in [17]; 0.929 (inactive) in assay [18]; 0.142 in assay [19]. The values for the composite z-score in assay [14] and in [20] were -0.825 (inactive) and -0.245, respectively.
In the case of `CC(C)OC(=O)C=C1C[C@@H](c2ccccc2)O[C@@H](c2ccccc2)O1`, the z-score was 0.604 and -0.204 in assay [1]; 0.211 and 0.24 in assay [2]; 1.57 and 0.805 in assay [3]; -1.8 and -3.29 in [4]; -0.192 and -1.79 in assay [5]; 1.06 and -0.0936 in assay [6]. For the same compound, the z-score was 0.383 (inactive) and 1.71 (inactive) in assay [7]; -0.374 and -0.422 in assay [8]; -2.57 and -3.36 in assay [9]; 1.28 (inactive) and 0.255 (inactive) in assay [10]; 0.0904 and -0.562 in assay [11]; -1.21 (inactive) and -0.385 (inactive) in [12]. For the same compound, the z-score is 0.468 (inactive) and -3.15 (inactive) in assay [13]; 0.533 (inactive) and 0.394 (inactive) in assay [15]; 0.306 (inactive) and 0.904 (inactive) in assay [16]; -0.65 (inactive) and -0.601 (inactive) in assay [17]; 0.945 (inactive) and 0.907 (inactive) in assay [18]; 1.54 and -2.33 in assay [19]. The composite z-score in assay [14] is -0.125 (inactive) and -1.68 (inactive); in assay [20] it was -0.13 and 0.013.
As for `CC(CO)N1C(=O)[C@@H]2C3C(=O)OCCC=C[C@H]3OC23C=CCN(Cc2ccccc2)C(=O)[C@@H]13` (stereo not given in full), the z-score in assay [1] was 0.606 and 0.0694; in assay [2] it was 0.888 and 0.458; in [3], 0.237 and 0.113; in [4], 0.34 and 0.311; in assay [5], -0.306 and -0.454; in assay [6], 0.567 and 0.15. Moreover, the z-score in assay [7] is 0.932 (inactive) and 0.902 (inactive); in [8], -0.914 and 0.0338; in assay [9] it was 0.789 and 0.282; in assay [10] it was 0.305 (inactive) and 0.147 (inactive); in assay [11] it was 0.278 and -0.0236; in [12], 1.35 (inactive) and -1.28 (inactive). In addition, the z-score in [13] was 0.533 (inactive) and 0.868 (inactive); in assay [15], -1.35 (inactive) and -0.0684 (inactive); in [16] it was 1.57 (inactive) and -0.214 (inactive); in assay [17], 0.748 (inactive) and 0.632 (inactive); in [18], 0.453 (inactive) and 0.309 (inactive); in assay [19] it was 0.252 and 0.693. In addition, the composite z-score in [14] is 0.113 (inactive) and -2.83 (inactive); in [20], -0.196 and 0.194.
Regarding `CC(C)OC(=O)C=C1C[C@@H](c2cccc(C(F)(F)F)c2)O[C@@H](c2cccc(C(F)(F)F)c2)O1`, the z-score was 0.133 and 0.343 in assay [1]; -0.425 and 0.279 in assay [2]; 0.957 and 0.258 in assay [3]; -0.499 and -1 in [4]; -0.195 and -0.167 in assay [5]; -0.447 and 0.606 in assay [6]. Further, the z-score in assay [7] is 0.297 (inactive) and 0.121 (inactive); in assay [8] it was -0.897 and -0.238; in assay [9], -3.24 and -1.09; in assay [10], 0.308 (inactive) and 1 (inactive); in assay [11], -0.115 and 0.0158; in assay [12], 0.308 (inactive) and 0.626 (inactive). Besides, the z-score was -1.7 (inactive) and 0.108 (inactive) in assay [13]; 0.834 (inactive) and 0.269 (inactive) in assay [15]; 0.69 (inactive) and -0.0601 (inactive) in assay [16]; -0.169 (inactive) and -0.948 (inactive) in [17]; 1.04 (inactive) and 0.509 (inactive) in [18]; -0.899 and 0.393 in [19]. In addition, the composite z-score in [14] is -2.02 (inactive) and -2.59 (inactive); in [20], -0.195 and 0.163.
On to `CCOC(=O)[C@H](CC(C)C)NC(=O)CCC1CC(OC(=O)NCc2cccc3ccccc23)CC2(CCCC(COC(=O)NCc3ccccc3)O2)O1` (stereo not given in full), for which the z-score in assay [1] was 0.531; in [2], -0.172; in assay [3], -0.435; in [4], 0.184; in [5], 0.0523; in [6], 2.45. Also, the z-score in assay [7] is 0.472 (inactive); in [8], 0.0897; in assay [9], -0.717; in [10] it was 0.586 (inactive); in [11] it was 0.928; in assay [12] it was -1.76 (inactive). The z-score is 1.06 (inactive) in assay [13]; -0.0326 (inactive) in [15]; -0.527 (inactive) in [16]; -0.482 (inactive) in [17]; -0.102 (inactive) in assay [18]; 0.588 in assay [19]. Moreover, the composite z-score is -0.621 (inactive) in assay [14] and -0.125 in assay [20].

These data come from PubChem BioAssay.
